In PubChem BioAssay AID463173 (ICCB-Longwood Screening Facility, Harvard Medical School, 2010) one finds survival data, which are given here for 95 compounds.

Molecules are shown by their SMILES. The whole screen tested about 52,000 compounds, of which about 4,300 (8.3%) were called active. Cut-off read from the data, not from the text of the source: active = survival mostly below about 52% (no sharp cut-off); inactive = mostly above about 56%. The sample as a whole holds a higher share of actives than the screen did.

The test system of this assay is DeltatarO mutant. Put plainly: growth inhibition of S. aureus wild type versus tarO mutant, primary screen, teichoic acid synthesis inhibitors, RN4220, OD600 (AID 463173). The settings on record: OD600, 18 h, active compounds read low, screened at 18.75 µg/mL (by protocol).
Consider `COc1ccccc1CNC(=O)C(=O)NCC(c1cccs1)S(=O)(=O)c1ccc(F)cc1` (stereo not given), for which the survival is 80% (inactive).

Regarding `CCc1ccc(CNCc2c(C(=O)O)n(Cc3cccc(F)c3)c3cc(OC)ccc23)cc1`, the survival is 79% (inactive).

Take `Cc1ccc2oc(C(=O)Nc3ccc(S(=O)(=O)Nc4onc(C)c4C)cc3)cc(=O)c2c1`: the survival was 71% (inactive).

For `Cc1ccc2oc(C(=O)Nc3cccc(-c4nc5ccccc5s4)c3)c(C)c2c1`, the survival is 55% (inactive).

For the compound `COCCCNC(=O)C(=O)NCC(c1ccc2c(c1)OCO2)N1CCOCC1` (stereo not given), the survival is 95% (inactive).

With `Cc1cccc2c1N(Cc1ccccc1OCCC(C)C)C(=O)C2=O`, the survival is 2% (active).

In the case of `COc1ccc(CCNC(=O)CCn2c(=O)c3ccccc3n(Cc3ccccc3F)c2=O)cc1OC`, the survival is 93% (active).

As for `CC(C)(C)C(=O)NCCc1nc2ccccc2n1CCCCOc1ccccc1`, the survival was 41% (active).

Turning to `O=c1c(S(=O)(=O)c2ccccc2)cn(Cc2ccccc2)c2cc(N3CCOCC3)c(F)cc12`, the survival is 85% (inactive).

`Cc1nc(N2CCOCC2)c2c(C(=O)N3CCN(c4cccc(C(F)(F)F)c4)CC3)c(C)oc2n1`: the survival is 105% (inactive).

With `COc1ccc(C(=O)Oc2c(Sc3ccc(Cl)cc3)c(C)nn2C(C)(C)C)cc1OC`, the survival is 56% (inactive).

On to `Cc1cc2oc3c(c(=O)c2cc1C)C1(C(=O)N(C)c2ccccc21)N(CCO)C3=O` (stereo not given), for which the survival was 55% (inactive).

On to `CCOC(=O)c1c(C)[nH]c(CCC(=O)Nc2cc(Cl)ccc2OC)c1C`, for which the survival was 94% (inactive).

With `COc1ccc(NC(=O)CC2NCCNC2=O)c(OC)c1` (stereo not given), the survival is 77% (inactive).

As for `CC(CCc1ccccc1)NC(=O)Cn1ncc2c3ccccc3n(Cc3ccccc3)c2c1=O` (stereo not given), the survival is 81% (inactive).

On to `CCC(C)(C)n1nnnc1C(C(C)C)N(Cc1cccnc1)Cc1ccco1` (stereo not given), for which the survival was 78% (inactive).

With `COc1ccc(OC)c(NC(=O)c2cc(C3CC3)nc3c2c(C)nn3-c2ccc(C)cc2)c1`, the survival was 64% (inactive).

Turning to `CC(NC(=O)C1CCN(S(=O)(=O)Cc2ccccc2)CC1)c1ccccc1` (stereo not given), the survival was 68% (inactive).

Consider `Cc1ccc2c(=O)cc(C(=O)Nc3ccc(S(=O)(=O)N4CCCCCC4)cc3)oc2c1`, for which the survival is 106% (inactive).

Consider `COc1ccc(CCNC(=O)c2cc(-c3ccccc3)nc3ccccc23)cc1OC`, for which the survival was 58% (inactive).

Regarding `Cc1cc(C)n(C(C)CC(=O)Nc2cccc(C#N)c2)n1` (stereo not given), the survival is 78% (inactive).

As for `COc1ccccc1NC(=O)CSc1nc2ccccc2c2nc(-c3ccccc3)nn12`, the survival is 90% (inactive).

With `CCc1ccc(OC(C)C(=O)N2CCC(c3nc4ccccc4s3)CC2)cc1` (stereo not given), the survival is 28% (active).

As for `CCN(CC)c1ccc(-n2nc3cc(C)c(NC(=O)c4ccccc4C)cc3n2)c(C)c1`, the survival was 73% (inactive).

`CCC(C)(C)NC(=O)Cn1c(-c2ccc(C)cc2)noc1=O`: the survival was 86% (inactive).

With `Cc1cc(C)cc(-n2cnc3cc(C(=O)NC4CCCCCC4)ccc32)c1`, the survival is 95% (inactive).

In the case of `CCS(=O)(=O)N1CC(=O)N(c2ccc(C)c(C)c2)C(C)(C(=O)NC2CCCCC2)C1` (stereo not given), the survival is 87% (inactive).

Regarding `Cc1ccc2c(c1)c(=O)c(S(=O)(=O)c1ccc(F)cc1)cn2CC(=O)Nc1ccc2c(c1)OCO2`, the survival was 70% (inactive).

For the compound `Cc1ccc(CN2CCC(CNC(=O)Nc3cccc(C)c3C)C2)cc1` (stereo not given), the survival is 112% (inactive).

With `COc1cccc2sc(N(Cc3cccnc3)C(=O)c3ccc4c(c3)OCCO4)nc12`, the survival was 72% (inactive).

With `Cc1ccc(-c2cc(C(F)F)n3ncc(C(=O)Nc4cn(C)nc4C)c3n2)cc1`, the survival was 89% (inactive).

On to `Cc1ccc(C)c(CN2C(=O)c3ccccc3S(=O)c3ccc(C(=O)NCc4ccco4)cc32)c1` (stereo not given), for which the survival is 72% (inactive).

As for `CCOC(=O)c1ccc(N2C(=O)c3n[nH]c(C)c3C2c2ccc(C(C)C)cc2)cc1` (stereo not given), the survival was 86% (inactive).

In the case of `COc1ccc(Nc2ncc3c(n2)CCN(Cc2ccccc2C)C3)c(OC)c1`, the survival is 91% (inactive).

`O=C(CC1CCCCC1)N1CCN(c2ccccc2)CC1`: the survival was 82% (inactive).

With `Cc1ccc(CN(C(=O)COc2ccccc2Cl)c2ccccn2)o1`, the survival is 59% (inactive).

As to `CCN(CC)C(=O)c1sc2c(c1C)c(=O)n(-c1ccccc1)c(=O)n2Cc1cc(=O)n2ccccc2n1`, the survival was 47% (active).

For the compound `CCOc1ccc(CCNC(=O)CSCc2nc(-c3cccc(C)c3)oc2C)cc1OCC`, the survival is 82% (inactive).

As for `CCCC(=O)N1CCCC(c2nc(-c3ccc(OC)cc3)no2)C1` (stereo not given), the survival was 82% (inactive).

With `CCOC(=O)c1cccc(NC(=O)CCc2c(C)nc3c4cccnc4nn3c2C)c1`, the survival is 100% (inactive).

Regarding `COc1ccc(CCNC(=O)CCc2c(C)nc3cc(-c4ccccc4OC)nn3c2C)c(OC)c1`, the survival was 54% (active).

For `COc1ccc(C(=O)c2oc3ccccc3c2NC(=O)c2cccc(OC)c2)cc1`, the survival was 58% (inactive).

Consider `COc1ccc(Br)cc1Cn1nnc(C(=O)Nc2ccc(C)cc2C)c1N`, for which the survival was 48% (inactive).

Take `N=c1n(CCN2CCCCC2)c2ccccc2n1CC(O)COc1ccc(Cl)cc1Cl` (stereo not given): the survival was -16% (active).

Take `COc1ccc(C(=O)NCc2ccc3c(c2)CCN3C(=O)c2ccncc2)cc1`: the survival was 88% (inactive).

For `Cc1ccc(S(=O)(=O)c2nc(S(=O)(=O)c3ccc(C)cc3)c(NCCCOC(C)C)s2)cc1`, the survival is 75% (inactive).

On to `CCn1c2ccccc2c2cc(C3C(C#N)=C(N)Oc4n[nH]c(C(C)C)c43)ccc21` (stereo not given), for which the survival is 3% (active).

As for `COc1ccc(-c2nc3ccccc3s2)cc1NC(=O)c1ccc(F)cc1`, the survival was 137% (inactive).

As for `Cc1ccc(NC(=O)C(=O)NCC(c2cccnc2)N2CCc3ccccc32)cc1Cl` (stereo not given), the survival was 97% (inactive).

For the compound `COc1ccc(OC)c(NC(=O)Nc2cccc(OCc3cc(=O)n4cc(C)ccc4n3)c2)c1`, the survival is 101% (inactive).

With `O=C(NC1CCCCC1)c1ccc2c(c1)N(Cc1cccc(F)c1)C(=O)c1ccccc1S2`, the survival is 88% (inactive).

Consider `CCOc1ccc(Br)cc1C1C(C(=O)OC)=C(C)NC2=C1C(=O)c1ccccc12` (stereo not given), for which the survival was 48% (inactive).

`O=C(/C=C\c1ccc2c(c1)OCO2)NC1CC(=O)N(c2ccccc2)C1` (stereo not given): the survival was 134% (inactive).

As for `Cc1ccc2oc(-c3cc(NC(=O)c4ccco4)ccc3Cl)nc2c1`, the survival was 0% (active).

Regarding `COc1cccc(N2CCN(C(=O)c3cnc4c(-c5ccc(F)cc5)c(C)nn4c3C)CC2)c1`, the survival was -5% (active).

`O=C(c1cc2ccccc2oc1=O)N(Cc1ccc(F)cc1)Cc1ccco1`: the survival is 41% (active).

For `CCN(Cc1ccccc1)S(=O)(=O)c1ccc(F)c(C(=O)Nc2cc(C(F)(F)F)ccc2Cl)c1`, the survival is 17% (active).

On to `Cc1oc2c(cc(NS(=O)(=O)c3ccc(C(C)C)cc3)c3ccccc32)c1C(=O)O`, for which the survival was 42% (active).

`COc1ccc(CCNCc2c(C(=O)O)c(C)n(Cc3c(F)cccc3Cl)c2C)cc1OC`: the survival was 121% (inactive).

Consider `OC(c1ccccc1)c1nc2ccccc2n1Cc1c(F)cccc1Cl` (stereo not given), for which the survival was 74% (inactive).

As for `CCOc1ccc(C(=O)Nc2ccc3nc(N(CC)CC)cc(C)c3c2)cc1`, the survival is 70% (inactive).

For the compound `Cc1ccc(C2=Nc3ccccc3N(CC(=O)NCc3ccccc3Cl)C(=O)C2)cc1C`, the survival was 82% (inactive).

Turning to `COc1ccc(-c2nn(C)c3sc(C(=O)N4CCN(c5cc(Cl)ccc5C)CC4)cc23)cc1OC`, the survival is 103% (inactive).

Consider `Cn1c(CNC(=O)CSc2n[nH]c(-c3ccccc3Cl)n2)nc2ccccc21`, for which the survival is 75% (inactive).

Turning to `CN1/C(=C/C(=O)C2CCC2)Sc2ccccc21`, the survival is 56% (inactive).

For `COc1ccc2oc(=O)c(C(=O)Nc3ccc(O)cc3)cc2c1`, the survival was 98% (inactive).

As for `CCCSc1oc(-c2cccs2)nc1S(=O)(=O)c1ccc(C)cc1`, the survival was 41% (inactive).

As to `Cc1ccc(NC(=O)c2nc(S(=O)(=O)Cc3ccc(F)cc3)ncc2Cl)cc1C`, the survival was 84% (inactive).

Consider `CCCN(C(=O)Cc1c(C(=O)O)[nH]c2ccc(Cl)cc12)c1ccc(OCC)cc1`, for which the survival is 47% (active).

In the case of `Cc1ccc(-c2nc3ncccc3o2)cc1NC(=O)c1ccccc1Br`, the survival is 53% (inactive).

Consider `COC(=O)C1=CN(C2CC2)C=C(C(=O)OC)C1c1ccsc1`, for which the survival is 60% (active).

Take `CC(C)OCC(O)Cn1c2ccccc2c2ccccc21` (stereo not given): the survival is 80% (inactive).

Take `CC(C)CCNC(=O)c1cn(C)c2ccc(S(=O)(=O)N3CCCC3)cc2c1=O`: the survival was 138% (inactive).

In the case of `COc1ccc(CCNC(=O)CSCc2nc(-c3cccc(C)c3)oc2C)cc1OC`, the survival is 66% (inactive).

Take `Cc1ccc(S(=O)Cc2ccc(C(=O)NC3CCCCCC3)o2)cc1` (stereo not given): the survival was 121% (inactive).

On to `CC(C)Oc1ccc(CNC(=O)c2ccc(Cn3c(=O)c4cccn4c4cccnc43)cc2)cc1`, for which the survival is 55% (inactive).

On to `Cc1ccc(NC(=O)CSc2nc3ccccc3c3nc(CCn4cncc4C)nn23)c(C)c1`, for which the survival was 75% (inactive).

Turning to `Cc1ccc(Nc2c(-c3c[nH]c4ccccc34)nc3cc(C)ccn23)cc1`, the survival is 80% (active).

Turning to `Cc1ccc(Cn2nnc3c(=O)[nH]c(C4CCN(S(=O)(=O)/C=C/c5ccccc5)CC4)nc32)cc1`, the survival was 89% (inactive).

As for `Cc1ccc(NC(=O)Cn2cc(C(=O)C3CC3)c3ccccc32)c(C)c1`, the survival is 90% (inactive).

As for `Cc1ccc(-n2ncc3c(NC4CCCCCC4)ncnc32)cc1Cl`, the survival was 66% (inactive).

For `O=C(c1ccc2c(Cl)c3c(nc2c1)CCCC3)N1CCN(c2cccc(Cl)c2)CC1`, the survival is 65% (inactive).

Turning to `CCOc1ccccc1CNS(=O)(=O)c1ccc2[nH]c(=O)ccc2c1`, the survival is 81% (inactive).

Turning to `COc1ccc(CNC(=O)CN2C(=O)COc3ccc(S(=O)(=O)Nc4ccccc4)cc32)cc1`, the survival was 66% (inactive).

Take `COc1ccc(S(=O)(=O)N(CCc2ccccc2)CC(=O)NCc2ccccc2)cc1OC`: the survival was 62% (inactive).

On to `CCOc1ccccc1NC(=O)CN1C(=O)CC(c2ccc(C)c(C)c2)=Nc2ccccc21`, for which the survival was 74% (inactive).

In the case of `CCc1cccc(NC(=O)C2CCC(CNS(=O)(=O)c3ccc(Br)s3)CC2)c1` (stereo not given), the survival was 79% (inactive).

Turning to `O=C(Nc1ccc(NC(=O)C2CC2)nc1)c1cccc(F)c1`, the survival was 77% (inactive).

In the case of `CC(=O)N1CCc2c(sc3c2c(=O)n(-c2ccccc2Cl)c(=O)n3Cc2cccc(C)c2)C1`, the survival was 74% (inactive).

`Cc1cccc(NC(=O)CS(=O)(=O)c2cccc3nsnc23)c1`: the survival is 74% (inactive).

For the compound `O=c1c(S(=O)(=O)c2cccc(Cl)c2)cn(Cc2ccccc2)c2cc(N3CCCCC3)c(F)cc12`, the survival is 89% (inactive).

Take `Cn1c(C(=O)NCc2ccccc2Cl)cc2sc(Cl)cc21`: the survival is 64% (inactive).

As for `Cc1ccc(-c2nc3scc(CCNS(=O)(=O)c4ccc(Oc5ccccc5)cc4)n3n2)cc1`, the survival was 115% (inactive).

For `COc1cccc(Nc2nc3ccc(C)cc3nc2-n2nc(C)cc2C)c1`, the survival is 88% (inactive).

For `CCc1nc2nc(C)cc(Nc3cccc(C)c3C)n2n1`, the survival was 82% (inactive).
